hgDAF12 agonist = activates the H. glycines DAF-12 receptor ligand-binding domain; HEK293 GAL4-hgDAF12 UAS-luciferase reporter, agonist luminescence; normalized to butyrate control; 370,000 tested, 1.8% active; activation, % at 6.8 µM; AID 687014;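 active = activation above a cutoff set at the mean of all screened compounds plus 3 SD, cut at about 10% in these data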;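 note: 0% = DMSO wells and 100% = sodium butyrate wells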
AHR activator = human AHR activation | P35869 | AHR-responsive luciferase reporter cells, luminescence | activation, % at 5 µM | 320,000 tested, 2.5% active | AID 2796; in the data active = activation above about 47%;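 note: 0% = vehicle wells and 100% = reference agonist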
Target sequence (P35869 whole entry, looked up): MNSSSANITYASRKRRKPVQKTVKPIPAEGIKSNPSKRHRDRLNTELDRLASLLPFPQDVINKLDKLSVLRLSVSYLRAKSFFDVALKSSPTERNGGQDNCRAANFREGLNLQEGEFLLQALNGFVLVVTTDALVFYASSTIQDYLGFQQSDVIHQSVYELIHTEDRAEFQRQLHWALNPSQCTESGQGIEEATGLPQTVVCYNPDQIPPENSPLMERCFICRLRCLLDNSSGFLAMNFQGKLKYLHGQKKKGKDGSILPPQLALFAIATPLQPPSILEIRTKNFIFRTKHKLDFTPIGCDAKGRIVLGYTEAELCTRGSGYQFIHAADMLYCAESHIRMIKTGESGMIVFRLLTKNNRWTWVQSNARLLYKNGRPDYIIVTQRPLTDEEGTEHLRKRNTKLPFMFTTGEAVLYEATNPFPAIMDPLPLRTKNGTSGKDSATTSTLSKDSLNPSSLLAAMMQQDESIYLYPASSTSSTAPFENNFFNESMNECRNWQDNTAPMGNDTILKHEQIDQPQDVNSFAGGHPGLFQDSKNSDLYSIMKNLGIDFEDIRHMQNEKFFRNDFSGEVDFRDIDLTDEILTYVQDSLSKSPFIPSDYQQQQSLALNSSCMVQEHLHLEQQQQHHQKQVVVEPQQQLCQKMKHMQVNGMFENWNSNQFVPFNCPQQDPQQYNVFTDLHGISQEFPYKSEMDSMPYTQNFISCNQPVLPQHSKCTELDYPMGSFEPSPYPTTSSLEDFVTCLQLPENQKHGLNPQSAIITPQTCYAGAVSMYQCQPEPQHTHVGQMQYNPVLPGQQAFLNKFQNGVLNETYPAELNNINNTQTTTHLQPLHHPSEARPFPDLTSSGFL
DAX1 inh-1 = inhibitors of DAX1 repression of SF-1 activated StAR promoter; HEK293T StAR-luciferase reporter, SF-1/DAX-1 repression relief; 370,000 tested, 1.1% active; inhibition, % at 6.8 µM;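 active = inhibition above the mean over all tested compounds plus 3 SD, cut at about 3.6% in these data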;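 note: 0% = DAX-1 cells with DMSO and 100% = cells lacking DAX-1 with DMSO; higher inhibition means more luminescence from relief of DAX-1 repression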
ssDAF-12 act = activates DAF-12 receptor from parasite S. stercoralis. HEK293 ssDAF-12/GRIP1 lit1-tk-luc reporter, luminescence; % of 3 µM dafachronic acid response. activation, % at 6.8 µM. 370,000 tested, 1% active;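 active = activation above the mean over all tested compounds plus 3 SD, cut at about 0.9% in these data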;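 note: 0% = DMSO-only wells and 100% = 3 µM delta7-dafachronic acid wells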
DAX1 inh-2 = inhibitors of human orphan nuclear receptor DAX1 (NR0B1); HEK293 Gal4-DAX1 luciferase reporter, luminescence; 340,000 tested, 0.99% active; P51843; inhibition, % at 6.75 µM; AID 504766;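 active = inhibition above the mean over all tested compounds plus 3 SD, cut at about 4.2% in these data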;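 note: 0% = DAX1-transfected cells with DMSO and 100% = empty-vector control cells with DMSO; inhibition shows as a rise in luminescence from relieved DAX1 repression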
hcDAF12 agonist = activators of H. contortus DAF-12 nuclear receptor | 370,000 tested, 1.4% active | activation, % at 6.8 µM | HEK293 hcDAF-12 lit1-tk-luc reporter, luminescence; 0% DMSO, 100% Δ7-dafachronic acid;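 active = activation above the mean of all tested compounds plus 3 SD, cut at about 5.5% in these data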;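 note: 100% = response to 3 µM Δ7-dafachronic acid high control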
An asterisk follows results filed as active; · = no result shown. In the library only some 5.7% were active in any assay of this set; here they are far more common.

SMILES	hgDAF12 agonist	AHR activator	DAX1 inh-1	ssDAF-12 act	DAX1 inh-2	hcDAF12 agonist
OCc1c[nH]c2ccccc12	2	53*	-2	0	-1	6.0*
COC(=O)/C=C1\OC(C)c2ccccc21 (configuration not stated)	-3	·	1	1.2*	·	3
COc1cccc(N2CCN(S(=O)(=O)c3c(C)[nH]c(C)c3C(=O)N3CCCC3)CC2)c1	-2	19	0	-1	-1	1
CCOC(=O)c1c(Nc2ccccc2OCCOC)n[nH]c1C	1	48*	0	-1	0	-2
Cn1c(=S)[nH]c2ccccc21	0	10	1	-1	4.7*	5.9*
C[C@@H](c1ccccc1)N1C[C@@H](COCc2ccccc2)Oc2cc(N3CCC[C@H]3C(N)=O)ccc2S1(=O)=O	3	·	1	4.2*	·	1
O=C(Nn1c(-c2ccc(Br)cc2)nc2ccccc2c1=O)c1ccncc1	13*	31	1	0	-1	5
CC(C)c1cn(C2OC(COC(=O)c3ccccc3)C(OC(=O)c3ccccc3)C2OC(=O)c2ccccc2)c(=O)[nH]c1=O (configuration not stated)	0	1	0	-1	-1	-2
COCCN1Cc2cccc(C(=O)Nc3ccc(S(=O)(=O)N4CCCCCC4)cc3)c2C1=O	0	0	0	1.5*	0	-2
O=C(CSc1nc(=O)[nH]c2c1CCCC2)Nc1cc(C(F)(F)F)cc(C(F)(F)F)c1	4	0	-1	-1	2	-1
O=C(O)CSc1c[nH]c2ccccc12	7	20	0	0	1	4
CCn1cc(/C=C(\NC(=O)c2ccccc2F)C(=O)N2CCN(C)CC2)c2ccccc21	-2	·	-1	-1	0	0
N#CC1=C(N)N2C(=C(C#N)C1c1ccccc1)Sc1ccccc12 (configuration not stated)	·	88*	·	·	·	·
C=CCCC(=O)N1C[C@H]2CON(C)[C@H]2C[C@H]1c1cccc(Oc2ccccc2)c1	-2	·	0	0	-1	-2
Cc1ccccc1CCNC(=O)c1ccc(Cl)c(S(=O)(=O)N2CC(C)OC(C)C2)c1 (configuration not stated)	-7	-3	-5	-2	-3	-4
O=C(O)/C=C/C(=O)Nc1c(F)cccc1F	-1	5	0	-1	4.2*	-2
CCN(CC)Cc1c(NC(=O)c2ccccc2)sc(C)c1C	11*	65*	1	0	4	5
CCC(C)(C)c1ccc2c(c1)C(=O)c1ccccc1C2=O	10	72*	2	0	4	1
Cc1c(C(=O)NCCCn2ccnc2)oc2ccccc12	8	59*	1	-1	0	5
Oc1ccc(Nc2ncnc3ccccc23)cc1	0	·	1	-1	1	0
Cc1oc2c(C)c3oc(=O)c(CCC(=O)NCCCN4CCCC4=O)c(C)c3cc2c1C	0	-1	0	-1	4.3*	-4
Cc1cc(NC(=O)CN2CCC(C)CC2)no1	-1	-3	0	-2	1	0
O=C(O)CSc1nnc2c(n1)[nH]c1ccccc12	2	6	0	0	1	4
OCCc1c[nH]c2ccccc12	-2	-1	0	-2	4.5*	1
COc1ccc(CCNC(=O)c2cnccn2)cc1	-1	8	1	-2	0	1
SMILES	hgDAF12 agonist	AHR activator	DAX1 inh-1	ssDAF-12 act	DAX1 inh-2	hcDAF12 agonist
CC(C)C(NS(=O)(=O)c1ccc2c(c1)oc(=O)n2C)C(=O)N1CCN(c2ccccc2F)CC1 (configuration not stated)	-1	-1	-1	-1	4.8*	-1
O=c1cnnc(N/N=C/c2c[nH]c3ccccc23)[nH]1	3	28	0	0	1	2
c1ccc(C2=Nc3ccccc3OC2)cc1	-1	21	-1	-1	0	1
CC(Sc1ncccn1)C(=O)N1CCc2ccccc21 (configuration not stated)	-1	·	1	-1	1	5.8*
Cc1cc2nc(-c3ccccc3)c(Cc3cccc(Cl)c3)n2c(C)c1Br	11*	·	1	0	·	3
COc1ccc(C(=O)NCCc2nnc(SCC(=O)Nc3ccccc3C(C)C)n2C)cc1	-3	2	-1	-2	0	-1
COC(=O)c1ccc(/C=C2\Oc3ccccc3NC2=O)cc1	3	8	0	-1	0	2
O=C(Nc1nc2c(s1)CCCC2)c1cc(-c2ccc3c(c2)OCO3)nc2ccccc12	·	57*	·	·	·	·
O=C(O)c1ccc(NC2=C(Cl)C(=O)c3ccccc3C2=O)cc1	2	12	0	0.9*	3	6.7*
Cn1cc(Br)c(C(=O)NNC(=O)Nc2ccccc2C(F)(F)F)n1	10	10	1	-1	4.2*	0
C[C@@H]1CN([C@@H](C)CO)C(=O)CCCn2cc(nn2)CO[C@H]1CN(C)C(=O)Nc1cccc2ccccc12	-2	·	0	0	·	2
O=C(N/N=C/c1ccc(F)cc1)c1ccccc1	13*	8	3	0	5.2*	3
Cc1ccc(N=Nc2c(C)[nH]n(C(N)=S)c2=O)cc1	6	51*	1	1.0*	2	3
COc1cc(C(=O)N2CCN(C(=O)c3cc(-c4ccccc4)n[nH]3)CC2)cc(OC)c1OC	-2	5	1	-1	0	0
Cc1ccc2nc(N/C(=N/S(=O)(=O)c3cccs3)c3ccccc3Cl)sc2c1	2	-2	-1	-1	-1	1
CC(=O)NC(C)(c1ccccc1)c1nc(-c2cncnc2)cs1 (configuration not stated)	0	·	1	-1	·	1
CCNC(=O)c1sc(-c2ccccc2)nc1C	1	-5	1	-2	1	0
CCOc1cc(/C=N/Nc2cccc(C(=O)O)c2)ccc1OC(=O)c1ccccc1	10	·	3	1.1*	-4	2
CCN(CC)C(=O)C1CCCN(Cc2ccc3ccccc3c2)C1 (configuration not stated)	0	2	-1	-1	0	0
CC1(C)Cc2c(cnn2-c2ccc(F)cc2)C(NC(=O)C2CCC2)C1 (configuration not stated)	-1	0	4.3*	-1	0	0
N#C/C(=N\Nc1ccccc1)C(N)=S	0	6	0	-1	1	2
Cc1nn(-c2ccc(Cl)cn2)c2c1C(=O)CC(C)(C)C2Br (configuration not stated)	2	·	0	-1	-2	-1
CCOC(=O)c1sc(-c2ccc(Cl)cc2Cl)nc1O	2	-5	0	-2	0	-1
Cc1ccc(NC(=O)CC2Nc3ccccc3NC2=O)cc1Cl (configuration not stated)	0	·	-1	-1	-2	1

Source: PubChem BioAssay (The Scripps Research Institute Molecular Screening Center)
